27 compounds from PubChem BioAssay (NCI) can be followed below.

The panel holds about 83,000 compounds, 20% with a hit somewhere; the sample as a whole holds those more often.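 Growth was measured after 48 h exposure to one concentration of compound in 96-well plates. Values under 10 count as active.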 Unmarked numbers belong to inactive results. Active and inactive are the calls of the source.

The subject of the assay is HL-60(TB) leukemia. Put plainly: NCI-60 one-dose screen, 48 h (100 = growth as untreated, 0 = no growth, -100 = all killed). The settings on record: 10 µM unless noted.
For `Cc1ccc(/C=C/C(=O)c2ccc(NC(=O)CSc3nnc(-c4c[nH]c5ccccc45)n3-c3ccccc3)cc2)cc1`, the growth was 75.5%.
In the case of `COc1ccc(N2N=C(c3ccc4c(c3)OCO4)CC2c2cccc(NC(=O)CCCNS(=O)(=O)c3ccc(F)cc3)c2)cc1` (configuration not stated) it was 55.7%.
As for `COc1ccc(CCN2C(=O)/C(=C/c3csc(C#N)n3)SC2=S)cc1OC`, the growth was -18% (active).
Take `Cc1cc(N=C2NC(=O)/C(=C/c3cc(C(C)(C)C)c(O)c(C(C)(C)C)c3)S2)n[nH]1`: the growth is 5.2% (active).
The value for `CC(/C=C1\SC(=S)N(CCCC(=O)NC(CC(C)C)C(=O)O)C1=O)=C\c1ccccc1` (configuration not stated) was 63.4%; that for `CN(CCO)c1oc(-c2ccccc2)nc1[P+](c1ccccc1)(c1ccccc1)c1ccccc1` was -33.1% (active).
As to `Cc1nn(-c2ccccc2)c2nc(C)n(CC(=O)N/N=C/c3cccc([N+](=O)[O-])c3)c(=O)c12`, the growth was 99%.
Take `C#CCOc1cc(N(CC)CC)ccc1C(C(=O)NC(C)(C)C)N(C(=O)C1CCc2cc(F)ccc2O1)c1cc(C)cc(C)c1` (configuration not stated): the growth is 7.34% (active).
`CC1(c2ccccc2)NC(=O)N(CC(=O)Nc2ccc(C(=O)/C=C/c3ccc(Cl)cc3)cc2)C1=O` (configuration not stated): the growth is -27.7% (active).
The value for `CCN(CC)c1ccc(/C=N/Nc2nc(-c3ccc(Br)cc3)cs2)c(O)c1` was 35.6%; that for `CC(C)(C)C(=O)C1CC(C#N)=C2C=Cc3c(ccc4ccccc34)N21` (configuration not stated) was 108%; that for `COc1ccc(Cc2nn(CC(=O)N/N=C/c3ccc(F)cc3)c(=O)c3c(C)noc23)cc1` was 78.2%.
The value for `O=c1[nH]n(C(=S)N/N=C/c2ccccc2Cl)c(=O)c2ccccc12` was -6.48% (active); that for `Nc1nnc(-c2c[nH]c3ncc(Br)cc23)c(-c2c[nH]c3ccc(F)cc23)n1` was -0.929% (active).
With `O=C(N/N=C/c1ccc(-c2ccc(O)cc2)o1)c1[nH]c2ccc(Br)cc2c1-c1ccccc1`, the growth was -20.6% (active).
Turning to `O=C(Nc1ccc(I)cc1)Nc1nc2ccc([N+](=O)[O-])cc2s1`, the growth was -37.3% (active).
Regarding `Cc1ccc([C@H]2C(C(=O)c3ccc(Cl)cc3)C3(N[C@@H]2c2ccccc2)C(=O)Nc2ccc(Cl)cc23)cc1` (some centres not stated), the growth was 34.1%.
The value for `CC12CC[C@@H]3[C@]4(C)COC(c5cn[nH]c5-c5ccc(Br)cc5)O[C@@H]4CC[C@@]3(C)[C@@H]1CC(C1=CCOC1=O)O2` (some centres not stated) was 27.2%.
In the case of `CCOC(=O)/C(F)=C/C1CC1C1CCN(C(=O)OC(C)(C)C)CC1` (configuration not stated), the growth was 102%.
Consider `Cn1cc(-c2cc3nc(-c4cn(C)c5ncccc45)cc(N)n3n2)c2cc(F)ccc21`, for which the growth was 7.11% (active).
Consider `CC1=C(C(=O)OC(C)C)C(c2cccc(O)c2)NC(=S)N1` (configuration not stated), for which the growth was 99.2%.
In the case of `O=C1Nc2cc(-c3ccc(NC(=O)c4cccc([N+](=O)[O-])c4)cc3)ccc2/C1=C/c1ccc[nH]1` it was 106%; in that of `CN(C)c1nc(NCCNS(=O)(=O)c2ccc(C(=O)/C=C/c3ccccc3)cc2)nc(Nc2ccc(F)cc2)n1`, 14%.
The value for `COc1ccc(C2=NN(C(=O)[C@H]3[C@@H](c4ccco4)c4sc(=O)[nH]c4S[C@@H]3C)C(c3ccc4ccccc4c3)C2)cc1` (some centres not stated) was 2.93% (active); that for `COc1ccc(Cc2nn(CC(=O)N/N=C/c3ccc(Br)cc3)c(=O)c3c(C)noc23)cc1` was 91.2%.
In the case of `N#CC1=C(c2ccco2)Nc2c(c(-c3ccccc3)nn2-c2ccccc2)C12C(=O)Nc1ccc(Cl)cc12` (configuration not stated), the growth is 43.8%.
On to `CN(C)c1nc(NCCNS(=O)(=O)c2ccc(C(=O)/C=C/c3ccc(C(F)(F)F)cc3)cc2)nc(Nc2ccc(F)cc2)n1`, for which the growth was -21.8% (active).
